High-throughput results as filed in PubChem BioAssay.
KKLEB cytotox: reduces viability of KKLEB cystic fibrosis airway cells; KKLEB CF airway cells viability, ATPlite luminescence, overnight; stronger effect = lower value; cells stimulated with P. aeruginosa culture filtrate; activity change (cytotoxicity), % at 5 µM; 360,000 compounds, 0.36% hits; AID 602141;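 active = corrected activity change at or below -50% at 5 µM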
HIF-2a inh: HIF-2a inhibition. 786-0 RCC cells HIF-2a reporter, luciferase luminescence, overnight. inhibition, % at 18.8 µM. 360,000 compounds, 0.72% hits. AID 624352;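 active = inhibition of the luminescence signal of 40% or more relative to plate controls, in a single-dose primary screen at 18.75 µM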
CF NFkB inh: inhibitors of cystic fibrosis induced NF-kB; KKLEB NF-kB-GFP reporter, PAF-induced, GFP fluorescence overnight; inhibition, % at 5 µM; 360,000 compounds, 0.86% hits;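 active = at least 50% inhibition at 5 µM, scaled per plate between neutral and stimulator controls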;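 also: PAF is a Pseudomonas aeruginosa culture filtrate used as stimulus; plate controls were PAF-stimulated DMSO wells for no effect and unstimulated DMSO wells for full effect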
EWS-Fli inh: blocks EWS/Fli oncoprotein-driven transcription. AID 651661. A673 NR0B1-luciferase reporter, viability-normalised. 350,000 compounds, 0.67% hits. inhibition, % at 12.6 µM;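 active = mean inhibition of at least 50% after viability correction, with every replicate also passing that limit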;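 also: firefly luciferase signal divided by Alamar Blue viability fluorescence both relative to DMSO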
PAX8 inh HTS: lowers PAX8-driven luciferase in RMG-I cells; inhibition, % at 12.6 µM; AID 652154; RMG-I TPO-luciferase reporter, SteadyGlo, 24 h; 360,000 compounds, 1.2% hits;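 active = mean replicate inhibition at least 60% with every replicate also reaching 60%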;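 also: luciferase light reporting Pax8 driven TPO promoter activity; plate controls were median of neutral control wells for no effect and mitoxantrone controls for full effect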
* marks the source's active call; other numbers are inactive results; . = no result shown. An excerpt weighted towards active compounds, which were near 2.1% of everything screened.

SMILES | KKLEB cytotox | HIF-2a inh | CF NFkB inh | EWS-Fli inh | PAX8 inh HTS
COc1cccc(-c2ccc([C@@H]3[C@H]4CNCC(=O)N4[C@H]3CO)cc2)c1 | . | . | . | -3 | .
C[C@H](CO)N1C[C@H](C)[C@H](CN(C)S(=O)(=O)c2ccccc2)Oc2ccc(NC(=O)Nc3ccc(C(F)(F)F)cc3)cc2CC1=O | . | . | . | 61* | 16
CN1C(=O)c2cc(NC(=O)c3cccs3)ccc2OC[C@@H]2O[C@H](CC(=O)NCC(F)(F)F)CC[C@H]21 | . | . | . | 9 | -8
COc1cccc(C#Cc2ccc([C@@H]3[C@@H](C#N)N(C(=O)c4ccccn4)[C@@H]3CO)cc2)c1 | . | . | . | -14 | 43
O=C(/C=C/c1cccnc1)c1ccc(NC(=O)c2cccc(Br)c2)cc1 | -4 | -92 | -7 | . | .
O=C(c1cccc(F)c1)N1CC2(C1)[C@H](c1ccccc1)[C@@H](CO)N2C(=O)C1CCCC1 | . | . | . | 1 | .
O=C1OCCC1Sc1nnc(-c2ccc(Cl)cc2Cl)o1 (stereo unspecified) | -14 | 76* | 9 | 49 | 53
Cc1noc(C)c1S(=O)(=O)Nc1ccc2c(c1)C(=O)N([C@@H](C)CO)C[C@H](C)[C@@H](CN(C)Cc1ccc(C(=O)O)cc1)O2 | . | . | . | -13 | .
COc1cc(C(=O)N/N=C/c2sccc2C)cc(OC)c1OC | -10 | 20 | 52* | 55* | 81*
CN(C)CC(=O)N[C@H]1C=C[C@H](CC(=O)O)O[C@@H]1CO | . | . | . | 12 | .
c1ccc(Nc2ccccn2)cc1 | 3 | -6 | 9 | . | -27
c1ccc2cc(N3CCCCC3)ccc2c1 | -5 | -19 | 0 | -38 | 13
CCc1ccc(S(=O)(=O)Nc2ccc(O)c3ccccc23)cc1 | -50 | 12 | 94* | -17 | 27
Cc1ccc(S(=O)(=O)Nc2ccc3c(c2)C(=O)N([C@H](C)CO)C[C@H](C)[C@H](CN(C)Cc2ccccc2)OCCCC[C@H](C)O3)cc1 | . | . | . | -1 | 5
COC(=O)c1ccc(N2CCC(c3cc(-c4ccc(OC)cc4)n[nH]3)CC2)c([N+](=O)[O-])c1 | 6 | 27 | 0 | . | -17
CNC(=O)C1CC(=O)N(CCc2ccc(OC)c(OC)c2)C(=Nc2ccc(F)cc2)S1 (stereo unspecified) | 4 | 14 | -2 | -9 | -18
Cc1ccc(S(=O)(=O)Nc2ccc3c(c2)C(=O)N([C@H](C)CO)C[C@@H](C)[C@@H](CN(C)CC2CCCCC2)OCCCC[C@@H](C)O3)cc1 | . | . | . | 30 | 88*
CS(=O)(=O)c1ccc(C(=O)OCC(=O)NC(=O)C2CCCCC2)cc1[N+](=O)[O-] | -20 | 18 | 74* | 19 | 56
C[C@H](CO)N1C[C@H](C)[C@@H](CN(C)S(=O)(=O)c2ccccc2)OCCCC[C@H](C)Oc2ccc(NC(=O)Nc3ccc(C(F)(F)F)cc3)cc2C1=O | . | . | . | 11 | 70*
Cc1ccc(C(C(=O)NCc2ccco2)N(C(=O)CNC(=O)c2cccs2)c2c(C)cccc2C)cc1 (stereo unspecified) | -5 | 20 | 0 | 17 | 2
c1ccc(-c2nn(-c3ccccc3)[n+](-c3ccccc3)n2)cc1 | -8 | -16 | 2 | 11 | 77*
COC1=CC(=O)c2nc(Cl)ccc2C1=O | -91* | 90* | 83* | 40 | 107*
CCCSc1ccc2nc(-c3ccccc3)cn2c1 | -70* | 69* | -10 | . | 48
CN(C)C(=O)[C@H]1[C@H](CO)[C@H]2Cn3c(ccc(C4=CCCCC4)c3=O)[C@@H]1N2CC1CC1 | . | . | . | -3 | -5
C[C@@H]1CCCCO[C@H](CN(C)Cc2ccc3c(c2)OCO3)[C@H](C)CN([C@@H](C)CO)C(=O)c2cc(NC(=O)Nc3ccc(C(F)(F)F)cc3)ccc2O1 | . | . | . | 75* | 63*
C[C@@H]1CN([C@@H](C)CO)C(=O)Cc2cc(NC(=O)Nc3ccc(F)cc3)ccc2O[C@@H]1CN(C)Cc1ccc(Cl)c(Cl)c1 | -20 | -39 | 52* | 15 | 81*
COc1ccc2c3c(n(C)c2c1)[C@H](CO)N(C(=O)Nc1ccc(F)cc1)CC31CCN(C(=O)c2ccccc2F)CC1 | . | . | . | -5 | .
